Data: PubChem BioAssay (NCI)
This is part of a sample that, as a whole, favours compounds with a hit. Of some 83,000 tested, about 20% had one in any assay.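 Cells were grown in 96-well plates and exposed to the test compound at a single concentration for 48 hours; results are reported as percent growth, with values below 10 considered active.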 Calls of active or inactive are those of the source.

These compounds were tested on SK-MEL-28 melanoma (assay: NCI-60 one-dose screen, 48 h (100 = growth as untreated, 0 = no growth, -100 = all killed)). Conditions: 10 µM unless noted.
`CN(C)Cc1ccccn1` was tested, and the growth was 102% (inactive). For `CCNCC(C)(C)O`, the growth was 101% (inactive). `CCOS(=O)(=O)c1ccc([N+](=O)[O-])cc1` was tested, and the growth was 107% (inactive). For `CCCCCCCCCCCCSC1=C(Cl)C(=O)C(OC)=C(OC)C1=O`, the growth was 105% (inactive). `CN(C(=S)S(=O)(=O)C12CC3CC(CC(C3)C1)C2)c1ccccc1` was tested, and the growth was 107% (inactive). For `N#Cc1ccc2nc[nH]c2c1`, the growth was 108% (inactive). `CCCCCC#CC(=O)O` was tested, and the growth was 113% (inactive). With `CC(=O)C1C(=O)C(=O)N(c2ccc(Cl)c(Cl)c2)C1=O` (centres undefined) the growth was 103% (inactive). For `CC(C)OCC(CCl)OC(=O)Nc1ccccc1` (centres undefined), the growth was 111% (inactive). `COc1ccc(C(=O)/C(=N/Nc2ccccc2)c2ccc(OC)cc2)cc1` was tested, and the growth was 111% (inactive). For `Cc1cc(Nc2ccc3c(c2)OCO3)c2cc3c(cc2n1)OCO3`, the growth was 34.2% (inactive). In the case of `NC(=O)N1CCOCC1`, the growth was 106% (inactive). For `CC(=O)Nc1ccc(O)c(C)c1`, the growth was 103% (inactive). In the case of `COc1cccc2c1Cc1ccccc1-2`, the growth was 115% (inactive). For `C=COC(=O)CCOCC(CC)CCCC` (centres undefined), the growth was 113% (inactive). In the case of `N#C/C(=C\c1ccc(C#N)cc1)C(=O)c1ccccc1`, the growth was 121% (inactive). With `Cc1cccc(C)c1NC(=S)/N=C\c1c(O)[nH]c(=O)[nH]c1=O` the growth was 111% (inactive). For `COc1ccc(C(=O)C(=O)c2ccccc2)cc1`, the growth was 110% (inactive). In the case of `O=C1CSc2ccccc2N1`, the growth was 105% (inactive). With `Cc1c(Cl)cccc1NC(=S)NC(=O)c1ccccc1` the growth was 102% (inactive). With `CC(c1ccccc1)N(C)C` (centres undefined) the growth was 157% (inactive). In the case of `CCOC(=O)/C(O)=C(\C=N\C(=S)Nc1ccc(Cl)c(Cl)c1)C(=O)OCC`, the growth was 109% (inactive). For `CCC(=O)C1C(=O)c2ccccc2C1=O`, the growth was 120% (inactive). `CCCCCCCCCc1ccc(OC(C)=O)cc1` was tested, and the growth was 107% (inactive). `Nc1ncnc(Nc2ccc(C(F)(F)F)cc2)n1` was tested, and the growth was 104% (inactive). With `CCOP(=O)(OCC)/C(=C\N1C(=O)CC(=O)NC1=S)C(=O)OC` the growth was 107% (inactive). In the case of `C=CCOc1ccc(Cl)cc1Cl`, the growth was 115% (inactive). With `NNC(=O)N/N=C1\C(=O)N(c2nccs2)C(=O)C(=O)C1c1nc2ccccc2s1` (centres undefined) the growth was 112% (inactive). With `Cc1cc(Cl)cc(Cc2cc(Cl)cc(C)c2O)c1O` the growth was 22.6% (inactive). With `C=CCN1CCCC1=O` the growth was 108% (inactive). With `COc1cc(C(=O)O)c(O)c(C(C)(C)C)c1` the growth was 109% (inactive). For `CC(=O)OCC1OC(n2cnc3c(=S)nc(N)[nH]c32)C(OC(C)=O)C1OC(C)=O` (centres undefined), the growth was 114% (inactive). In the case of `CCC(=O)Oc1ccc2ccccc2c1`, the growth was 110% (inactive). For `CCOC(=O)C(=O)CC(=O)c1ccccc1`, the growth was 106% (inactive). In the case of `Cc1ccc(NCN2C(=O)c3ccccc3C2=O)c(C)n1`, the growth was 116% (inactive). In the case of `CC(C)c1ncc([N+](=O)[O-])n1C`, the growth was 119% (inactive). For `O=C(O)c1c[nH]c2ccccc2c1=O`, the growth was 102% (inactive).

The compounds below were run on SK-MEL-2 melanoma in the same assay as above. Conditions: 10 µM unless noted.
For `CN(C)Cc1ccccn1`, the growth was 107% (inactive). In the case of `CCNCC(C)(C)O`, the growth was 107% (inactive). `CCOS(=O)(=O)c1ccc([N+](=O)[O-])cc1` was tested, and the growth was 102% (inactive). With `CCCCCCCCCCCCSC1=C(Cl)C(=O)C(OC)=C(OC)C1=O` the growth was 39.3% (inactive). `CN(C(=S)S(=O)(=O)C12CC3CC(CC(C3)C1)C2)c1ccccc1` was tested, and the growth was 69.2% (inactive). With `N#Cc1ccc2nc[nH]c2c1` the growth was 102% (inactive). For `CCCCCC#CC(=O)O`, the growth was 107% (inactive). `CC(=O)C1C(=O)C(=O)N(c2ccc(Cl)c(Cl)c2)C1=O` (centres undefined) was tested, and the growth was 111% (inactive). With `CC(C)OCC(CCl)OC(=O)Nc1ccccc1` (centres undefined) the growth was 102% (inactive). With `COc1ccc(C(=O)/C(=N/Nc2ccccc2)c2ccc(OC)cc2)cc1` the growth was 96.2% (inactive). With `Cc1cc(Nc2ccc3c(c2)OCO3)c2cc3c(cc2n1)OCO3` the growth was 22.5% (inactive). `NC(=O)N1CCOCC1` was tested, and the growth was 105% (inactive). `CC(=O)Nc1ccc(O)c(C)c1` was tested, and the growth was 104% (inactive). For `COc1cccc2c1Cc1ccccc1-2`, the growth was 110% (inactive). With `C=COC(=O)CCOCC(CC)CCCC` (centres undefined) the growth was 96.9% (inactive). `N#C/C(=C\c1ccc(C#N)cc1)C(=O)c1ccccc1` was tested, and the growth was 101% (inactive). For `Cc1cccc(C)c1NC(=S)/N=C\c1c(O)[nH]c(=O)[nH]c1=O`, the growth was 103% (inactive). For `COc1ccc(C(=O)C(=O)c2ccccc2)cc1`, the growth was 110% (inactive). `O=C1CSc2ccccc2N1` was tested, and the growth was 103% (inactive). In the case of `Cc1c(Cl)cccc1NC(=S)NC(=O)c1ccccc1`, the growth was 96% (inactive). For `CC(c1ccccc1)N(C)C` (centres undefined), the growth was 84% (inactive). In the case of `CCOC(=O)/C(O)=C(\C=N\C(=S)Nc1ccc(Cl)c(Cl)c1)C(=O)OCC`, the growth was 116% (inactive). `CCC(=O)C1C(=O)c2ccccc2C1=O` was tested, and the growth was 102% (inactive). In the case of `CCCCCCCCCc1ccc(OC(C)=O)cc1`, the growth was 101% (inactive). `Nc1ncnc(Nc2ccc(C(F)(F)F)cc2)n1` was tested, and the growth was 103% (inactive). In the case of `CCOP(=O)(OCC)/C(=C\N1C(=O)CC(=O)NC1=S)C(=O)OC`, the growth was 118% (inactive). `C=CCOc1ccc(Cl)cc1Cl` was tested, and the growth was 119% (inactive). In the case of `NNC(=O)N/N=C1\C(=O)N(c2nccs2)C(=O)C(=O)C1c1nc2ccccc2s1` (centres undefined), the growth was 98.4% (inactive). In the case of `Cc1cc(Cl)cc(Cc2cc(Cl)cc(C)c2O)c1O`, the growth was -18.1% (active). For `C=CCN1CCCC1=O`, the growth was 161% (inactive). For `COc1cc(C(=O)O)c(O)c(C(C)(C)C)c1`, the growth was 106% (inactive). With `CC(=O)OCC1OC(n2cnc3c(=S)nc(N)[nH]c32)C(OC(C)=O)C1OC(C)=O` (centres undefined) the growth was 95.2% (inactive). With `CCC(=O)Oc1ccc2ccccc2c1` the growth was 95.2% (inactive). With `CCOC(=O)C(=O)CC(=O)c1ccccc1` the growth was 96.9% (inactive). `Cc1ccc(NCN2C(=O)c3ccccc3C2=O)c(C)n1` was tested, and the growth was 124% (inactive). In the case of `CC(C)c1ncc([N+](=O)[O-])n1C`, the growth was 127% (inactive). `O=C(O)c1c[nH]c2ccccc2c1=O` was tested, and the growth was 95.1% (inactive).
